Hits are enriched below; roughly 1.6% of the tested compounds scored in any of these assays.
GC-A act = GC-A (human) enzyme activation; P16066; HEK293 GC-A cells, cGMP TR-FRET, EC30 ANP; 0% at EC30 ANP, 100% saturating ANP; activation, % at 10 µM; 370,000 compounds, 0.14% hits; AID 1671463; in the data active = activation above about 40%
Efflux pump mplx = inhibitors of Candida antifungal efflux pumps expressed in yeast; S. cerevisiae Candida pump triplex, Nile Red efflux; inhibition, % at 10 µM; 330,000 compounds, 0.44% hits;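 active = plate passing quality check with inhibition over a set limit, or well fluorescence over plate mean plus 4 SD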;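 note: Nile Red retained in pooled yeast measured as flow cytometry median fluorescence; 0% = buffer negative control and 100% = Enniatin B positive control; higher means more Nile Red kept so more efflux inhibition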
V-ATPase pHluor = regulators of yeast V-ATPase proton transport; AID 504577; S. cerevisiae, pHLuorin cytosolic pH fluorescence; 350,000 compounds, 0.37% hits; response, % at 10 µM; in the data active = response mostly above about 7.3%, no sharp cut-off; inactive = mostly below about 5.4%; note: actives read high
NPR2 activator = GC-B (human) receptor activation. P20594. HEK293-GC-B cells, CNP EC30, cGMP TR-FRET; 0% at EC30 CNP, 100% saturating CNP. activation, % at 10 µM. 370,000 compounds, 0.11% hits;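 active = activation at 10 µM reaching about 35% in either raw or pattern-adjusted values, limit read from the data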
NSD2 HMT inh = blocks human histone methyltransferase NSD2; O96028; NSD2 peptide methylation, AlphaScreen, 120 min; inhibition, % at 12.5 µM; 310,000 compounds, 0.54% hits; AID 743445; in the data active = inhibition above about 50%
Rce1 inhib = inhibitors of yeast Ras-converting enzyme | Q03530 | yeast membranes, quenched prenylated peptide cleavage fluorescence | calls only | 290,000 compounds, 0.27% hits;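 active = fall in fluorescence gain of 50% or more versus controls, with final raw signal at or below 3038400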;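 note: plate controls were neutral control wells for no effect and wells lacking membranes for full effect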
Alpha artifact = AlphaScreen assay artifact in NSD2 counter-screen | shares compounds with NSD2 HMT inh | AlphaScreen artifact counterscreen, preloaded methylated H4 peptide | 1,500 compounds, 9.4% hits | AC35, µM (highest dose often 10 µM), for inactives: top-dose activity change, negative = signal loss; call rule not given here
* hit, by the source's call; i = inactive; . = no result given.

SMILES | GC-A act | Efflux pump mplx | V-ATPase pHluor | NPR2 activator | NSD2 HMT inh | Rce1 inhib | Alpha artifact
Cc1ccc(-n2c(SCC(=O)Nc3ccccc3-c3ccccc3)nnc2-c2cnccn2)cc1 | -18 | . | . | -15 | . | . | .
COCC(C)OC(=O)/C(C#N)=C\c1coc2ccc(C)cc2c1=O (stereo not given) | -1 | 0 | -24 | -5 | 50* | . | -4%
COc1ccc([C@H]2OC(=O)C[C@@H]2C(=O)N2CCN(c3ccccc3Cl)CC2)cc1OC | -14 | . | . | -7 | -5 | . | .
Cc1cc(NS(=O)(=O)c2ccc(NC(=O)C(C(C)C)N3C(=O)c4ccccc4C3=O)cc2)nc(C)n1 (stereo not given) | -1 | 0 | 1 | 1 | -3 | i | .
O=C1c2cccc(NCCCNCCO)c2C(=O)c2cccc(NCCCNCCO)c21 | -37 | . | -20 | -25 | 88* | . | 4.2µM*
COc1ccc(/C=C2/C(=O)N(c3c(F)c(F)c(F)c(F)c3F)N=C2C)cc1 | 46* | 0 | -1 | 24 | 58* | i | 2%
CNCc1ccccc1OCc1ccccc1F | -4 | 0 | 1 | -1 | 53* | i | 0%
CC(Oc1ccc(Cl)cc1Cl)C(=O)NC(Cc1ccccc1)C(=O)O (stereo not given) | 0 | . | 1 | -2 | 53* | . | 2%
Cc1cc2c(OCC(O)CNC3CCCCC3)cccc2[nH]1 (stereo not given) | -9 | 0 | -2 | -7 | 54* | i | -2%
CCOC(=O)C1CCCN(C(=O)c2ccc(OC(C)=O)cc2)C1 (stereo not given) | 0 | 0 | 7 | 1 | 93* | i | -6%
COc1cc(Br)c(C(=O)c2nccc3cc(OC)c(OC)cc23)cc1OC | 8 | 0 | 3 | -8 | 99* | i | -5%
CN(C)CCCNc1ncnc2scc(-c3ccccc3)c12 | -8 | 0 | -7 | -2 | 9 | i | .
O=C1C(=O)N(CCS(=O)(=O)c2ccccc2)c2ccc(F)cc21 | -11 | 0 | 2 | -4 | 100* | i | 2%
COc1ccc(COC[C@H](C)N2C[C@@H](C)[C@H](CN(C)S(=O)(=O)c3ccc(F)cc3)OCCCC[C@H](C)Oc3ccc(NC(=O)Nc4ccccc4)cc3C2=O)cc1 | -2 | . | . | 1 | -2 | . | .
Cc1cc2c(N)cccc2nn1 | . | 0 | -7 | . | 99* | i | -6%
CCO/C=C/C(=O)N(C)CCC#N | 0 | 0 | 1 | 8 | 125* | . | -7%
O=C(O)c1cccc(-n2cccc2/C=N/O)c1 | 1 | 0 | 2 | -5 | 52* | i | -10%
COC(=O)C[C@@H]1CC[C@H]2[C@@H](COc3ccc(NC(=O)NC(C)C)cc3C(=O)N2C)O1 | 2 | . | . | -11 | . | . | .
COc1ccccc1N1CCN(S(=O)(=O)c2ccc3c(c2)CCC(=O)N3)CC1 | -1 | . | . | -6 | 1 | . | .
CCOc1ccc(NC(=O)CSc2nnc(C34CC5CC(CC(C5)C3)C4)n2C)cc1 | -4 | 0 | -3 | -2 | 69* | i | -2%
CC(C)(C)OC(=O)n1cc(-c2ccccc2)c2c(-c3ccccc3)c(O)ccc21 | 3 | . | . | -2 | . | . | .
CCn1c2ccccc2c2cc(NC(=O)COC(=O)c3cc(F)cc(F)c3)ccc21 | -4 | . | . | 1 | -4 | . | .
COc1ccc2nc(NC(=O)c3cc(C)oc3C)sc2c1 | 10 | 0 | -2 | 0 | 1 | . | .
COc1ccccc1CNS(=O)(=O)c1cc(CN2C(=O)c3cccnc3C2=O)ccc1OC | 1 | 0 | 2 | 1 | -3 | i | .
O=S1(=O)c2ccc(Br)cc2OC[C@@H](Cc2ccccc2)N1Cc1cn(CC2CCCCC2)nn1 | -1 | . | . | 8 | . | . | .
SMILES | GC-A act | Efflux pump mplx | V-ATPase pHluor | NPR2 activator | NSD2 HMT inh | Rce1 inhib | Alpha artifact
O=C(NCc1ccco1)c1scc2c1OCCO2 | 3 | 0 | 0 | 1 | 90* | i | -2%
O=C1[C@@H](C2CC2)[C@@H]2c3ccccc3C=NN2[C@@H]2c3ccccc3C=NN12 | 0 | . | . | -6 | . | . | .
O=C(NC(Cc1ccccc1)C(=O)O)c1ccc(S(=O)(=O)N2CCCC2)cc1 (stereo not given) | 1 | 0 | . | -1 | -7 | i | .
CCCn1c(-c2cccc(F)c2)nc2c1c(=O)[nH]c(=O)n2Cc1ccccc1 | 3 | 0 | -3 | 3 | -4 | i | .
COc1ccc(C(=O)Cc2nnc(C)s2)cc1 | 2 | 0 | 1 | -1 | 69* | i | 2%
C[N+]1(C)[C@H]2CC[C@H]1CC(OC(=O)C(O)c1ccccc1)C2 (stereo not given in full) | 7 | . | . | -3 | -3 | . | .
CN1C(=O)C(=O)/C(=C(/O)c2ccccc2)C1c1ccccc1 (stereo not given) | 2 | 0 | 8 | 5 | 59* | i | -1%
Cc1c(NC(=O)C(C)OC(=O)c2ccc([N+](=O)[O-])s2)c(=O)n(-c2ccccc2)n1C (stereo not given) | -1 | 0 | 1 | 3 | 115* | i | -2%
COc1cc(CCNC2=CC(=O)c3ncccc3C2=O)ccc1O | -10 | . | 2 | -11 | 128* | . | -3%
Cc1cc(C)n(-c2ncccc2[N+](=O)[O-])n1 | -1 | 0 | 1 | -2 | 52* | i | -7%
COc1ccc(C2=NS(=O)(=O)N(C)C(C(=O)NC3CCCC3)=C2)cc1 | 7 | 0 | 8 | 7 | . | i | .
C=CCc1cc(/C=C/c2nc(O)c([N+](=O)[O-])c(=O)[nH]2)cc(OC)c1O | 1 | 0 | -2 | -2 | 78* | i | -9%
COc1ccc(-n2c3nc4ccccc4nc3c3c(=N)oc(C)nc32)cc1 | -3 | 0 | 4 | -7 | 115* | i | 3%
CC[n+]1c(/C=C/Nc2ccccc2)oc2ccccc21 | -1 | 0 | -1 | -2 | 81* | i | -4%
O=C(CSc1nc(SCC(=O)NCc2ccccc2)n(-c2ccccc2)n1)NCc1ccccc1 | -6 | 0 | -3 | 1 | 81* | i | -2%
CC[n+]1c(/C=C/Nc2ccccc2)oc2ccc(OC)cc21 | -4 | 0 | 1 | 4 | -4 | i | .
NS(=O)(=O)c1ccc(N/N=C/c2ccc(O)c(O)c2O)c([N+](=O)[O-])c1 | -9 | . | -1 | -5 | 73* | . | -10%
O=c1c2c(n3cnnc3n1-c1ccccc1)-c1ccccc1CC21CCCC1 | 1 | 0 | -4 | -2 | 102* | i | -8%
S=C(Nc1ccc(Cl)cc1)OC1CCC12CCC(c1ccccc1)CC2 (stereo not given) | 2 | . | . | 6 | . | . | .
Cc1ccc(NC(=O)C2CCCN(c3nnc(-n4cccc4)s3)C2)c(C)c1 (stereo not given) | -3 | . | . | -9 | -5 | . | .
CC(C)C1N=C(NC(=O)OCc2ccccc2)NC1=O (stereo not given) (tested in a mixture with another compound) | 5 | . | . | 6 | . | . | .
Cc1ccnc(NC(=S)N2CC3CN(c4cccc(C(F)(F)F)c4)CC3C2)c1 (stereo not given) | -6 | . | . | 0 | -3 | . | .
O=C(COC(=O)c1ccc([N+](=O)[O-])s1)Nc1ncc(C(F)(F)F)cc1Cl | -7 | 0 | -1 | 5 | 75* | i | 0%

High-throughput results from PubChem BioAssay.
